Compounds with a hit are over-represented: about 4.1% of the library has one in this group of screens.
NSD2 HMT inh = NSD2 (human) methyltransferase inhibition | O96028 | inhibition, % at 12.5 µM | 310,000 tested, 0.54% active | NSD2 peptide methylation, AlphaScreen, 120 min; in the data active means inhibition above about 50%
ALR H2O2 inh = inhibitors of human sulfhydryl oxidase ALR | AID 485317 | P55789 | 290,000 tested, 3.8% active | inhibition, % (concentration not given with the values) | purified ALR, DTT oxidation, H2O2 HRP-luminol luminescence;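 active means mean replicate inhibition above about 79%, with every replicate also reaching it, limit read from the data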
Target sequence (P55789 whole entry, looked up): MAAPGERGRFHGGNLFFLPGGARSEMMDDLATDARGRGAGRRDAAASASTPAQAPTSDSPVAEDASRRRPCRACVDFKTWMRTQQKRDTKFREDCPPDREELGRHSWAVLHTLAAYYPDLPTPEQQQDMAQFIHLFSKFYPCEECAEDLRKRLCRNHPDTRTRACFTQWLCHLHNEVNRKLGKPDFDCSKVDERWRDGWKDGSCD
Env fusion inh = HIV envelope-mediated fusion inhibition | inhibition, % at 12.3 µM | 360,000 tested, 1.1% active | HeLa-JRFL Env/CEM21 cell fusion, luciferase | AID 651610;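 active means mean replicate inhibition score of at least 50 and every replicate individually at or above 50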;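 further: 0% = plate neutral controls and 100% = maraviroc near 300 nM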
CASP6 VEID inh = blocks human caspase-6 cleavage activity | AID 686996 | P55212 | purified caspase-6, Z-VEID-R110 cleavage fluorescence | inhibition, % at 12.5 µM | 350,000 tested, 0.53% active;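 active means mean inhibition across replicates at least about 35%, with every replicate also reaching that limit, limit read from the data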;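 further: 0% = median of neutral control wells and 100% = no fluorescence left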
Target sequence (P55212 24-179 limits assumed): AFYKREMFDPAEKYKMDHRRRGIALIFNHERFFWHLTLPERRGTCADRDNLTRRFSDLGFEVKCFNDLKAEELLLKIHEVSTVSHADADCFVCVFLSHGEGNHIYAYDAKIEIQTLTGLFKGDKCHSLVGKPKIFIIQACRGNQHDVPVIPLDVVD
Target sequence (P55212 194-293 limits assumed): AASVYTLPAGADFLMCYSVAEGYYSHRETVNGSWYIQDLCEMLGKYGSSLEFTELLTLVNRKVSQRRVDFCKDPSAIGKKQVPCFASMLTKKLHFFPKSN
F508del corr = correctors of CFTR F508del function in bronchial epithelial cells; CFBE cells, YFP halide quenching; stimulated with forskolin plus potentiator P3; % fluorescence drop versus neutral controls; activity (quench increase), % at 7.58 µM; 350,000 tested, 0.36% active; AID 720511;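 active means mean added fluorescence quench of at least 8% versus neutral control, with both replicates also reaching 8%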;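 further: cells transiently co-express mutant CFTR-F508del with the halide-sensitive YFP; corrector assay measuring rescue of mutant channel to the surface after 24 h compound exposure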
PglD inh = blocks C. jejuni PglD acetyltransferase activity; purified PglD enzyme, DTNB colorimetric CoA detection; inhibition, % at 12.5 µM; 360,000 tested, 0.098% active; AID 602405; in the data active means inhibition above about 16%, passing the limit was not always enough
Active calls of the source: *; . = no result shown; [ ] = another dose, or the depositor's remark.

SMILES	NSD2 HMT inh	ALR H2O2 inh	Env fusion inh	CASP6 VEID inh	F508del corr	PglD inh
O=C(C[C@@H]1CC[C@@H]2[C@H](COC[C@@H](O)CN2C(=O)Nc2ccc(Cl)cc2)O1)NCCc1ccncc1	.	.	4[16.7 µM]	0	-1	1
Cc1ccc(N2CCN(C(=O)N3CCCC3)CC2)cc1C	.	96*	-34	.	.	-1
O=C(NCc1ccco1)c1cc(-c2ccccc2)c(N2CCOCC2)s1	3	87*	-33	.	.	-4
Cc1noc(C)c1NC(=O)Nc1ccc2c(c1)C(=O)N([C@H](C)CO)C[C@H](C)[C@H](CN(C)C(=O)Nc1ccc(F)cc1)OCCCC[C@H](C)O2	.	.	-17[16.7 µM]	1	0	3
CCc1c(O)nc(SCC(=O)N2CCc3cc(OC)c(OC)cc3[C@@H]2C)[nH]c1=O	.	99*	.	-2	5	-5
COc1cc(CN2CC3(CCN(C(=O)CN4CCOCC4)CC3)c3c(n(C)c4cc(OC)ccc34)[C@@H]2CO)cc(OC)c1	.	.	13[16.7 µM]	-2	1	.
C[C@@H]1CN([C@H](C)CO)C(=O)c2cc(NC(=O)Nc3ccc(C(F)(F)F)cc3)ccc2O[C@@H](C)CCCCO[C@H]1CN(C)C(=O)c1ccccc1	.	.	56*[16.7 µM]	2	3	-1
COc1ccc(N/N=C(/C#N)S(=O)(=O)c2nsc(C)c2C#N)cc1	7	98*	.	.	.	-1
O=C(c1ccc2c(c1)OCO2)N1CCN=C1SCc1ccccc1	.	93*	19	4	4	-2
Cc1cnc2c(N)cc(C)c(C)c2c1	3	.	77*	2	0	.
C[C@H](CO)N1C[C@H](C)[C@@H](CN(C)C(=O)C2CCCCC2)Oc2ncc(C#CC3CC3)cc2C1=O	.	.	8[16.7 µM]	.	-3	.
COc1ccccc1N1CCN(C(=O)c2cc(=O)c3ccc(C)cc3o2)CC1	2	99*	2	3	1	-1
O=C1CSC(=Nc2ccc(O)cc2)N1c1ccc(O)cc1	0	99*	.	.	.	-1
COc1ccc2c3c(n(C)c2c1)[C@H](CO)N(Cc1ccccc1)CC31CCN(S(=O)(=O)c2ccc(C)cc2)CC1	.	.	.	1	1	.
CC1CN(C(=O)Nc2ccc3snnc3c2)c2ccccc21 (stereo unspecified)	.	94*	-5	2	-2	-1
O=C(/C=C/c1ccccc1)Nc1cccc(C(=O)O)c1	2	.	78*	-1	4	.
Cc1cccc(COC[C@H](Cc2ccccc2)N2CCN(C(=O)c3ccc(Cl)c(Cl)c3)CCC2=O)c1	.	.	83*	-1	-2	.
N=C1/C(=C/c2ccc(-c3cccc(C(=O)O)c3)o2)C(=O)N=C2SC(CC(=O)N3CCOCC3)=NN12	84*	8	-13	31	1	2
CCCNC(=O)[C@H]1[C@H](CO)[C@H]2Cn3c(ccc(C4=CCCCC4)c3=O)[C@@H]1N2CC	.	.	.	3	0	-2
COc1ccc(NC(=O)N(C)C[C@H]2OCCCC[C@H](C)Oc3ccc(NS(=O)(=O)c4c(C)noc4C)cc3C(=O)N([C@H](C)CO)C[C@@H]2C)cc1	.	.	-22[16.7 µM]	.	-3	2
O=C(CSc1nc2ccccc2o1)Nc1nc2ccccc2s1	-2	-11	-154	.	.	2
CCN(CC)c1ccc(CN(C(=O)c2ccco2)C2CCS(=O)(=O)C2)cc1 (stereo unspecified)	2	99*	.	-1	0	-6
O=C(CN1CCOc2ccccc21)NCc1ccc(Cl)cc1	.	99*	22	2	9.2*	2
CCCCCC(=O)Nc1ccc(-c2csc(N)n2)cc1	0	99*	-18	-5	1	.
O=C(Nc1ccccc1C(=O)N1CCOCC1)C1CC(=O)N(c2ccc(F)cc2)C1 (stereo unspecified)	8	-4	-27	1	0	-12
SMILES	NSD2 HMT inh	ALR H2O2 inh	Env fusion inh	CASP6 VEID inh	F508del corr	PglD inh
O=C(NC1CCCCC1)N[C@H]1C=C[C@@H](CC(=O)N2CCOCC2)O[C@H]1CO	.	.	.	-6	-2	2
CCCC(=O)Nc1ccc2c(c1)OC[C@H](C)N(C(=O)CC1CC1)C[C@@H](C)[C@@H](OC)CN(C)C2=O	.	.	-11[16.7 µM]	0	1	-1
CCC1(C)OC(=O)NN(c2ccc(C)cc2)C1(C)O (stereo unspecified)	-1	95*	.	.	.	.
C[C@H]1CN([C@@H](C)CO)S(=O)(=O)c2ccc(-c3cccnc3)cc2O[C@@H]1CN(C)C(=O)CC1CC1	.	.	-5[16.7 µM]	2	0	-1
CC(C(=O)Nc1sccc1C(N)=O)N1C(=O)C2CC=CCC2C1=O (stereo unspecified)	-3	97*	.	.	.	4
CN=C(Nc1cccnc1)c1cccc(C(F)(F)F)c1	6	-38	0	65*	0	-9
S=c1nc(-c2cccc(Cl)c2)[nH][nH]1	1	92*	-5	-1	3	.
CN1CCc2cccc3c2[C@H]1Cc1ccc(O)c(O)c1-3	.	99*	39	2	1	3
COC(=O)c1c(N)c(C#N)c2n1CCCCC2	-3	9	7	.	.	-6
CCOC(=O)c1ccc(NCc2nc3ccccc3n2C)cc1	-6	0	-126	.	.	.
CCC(=O)N1CCN(c2ccc(-n3c(=O)ccc4cnc5ccc(-c6cnc7ccccc7c6)cc5c43)cc2C(F)(F)F)CC1	.	.	59*	4	-4	.
C/C=C/c1ccc([C@H]2[C@@H](CO)N3C(=O)CN(C(=O)Nc4cccc(OC)c4)C[C@@H]23)cc1	.	.	.	2	-1	.
O=C(CC1C(=O)N(c2ccccc2)C(=S)N1c1ccccc1)c1ccccc1 (stereo unspecified)	1	-14	3	1	3	.
COc1ccc(CNc2ccc(C)c(C)c2)c(OC)c1OC	3	66	11	-4	2	.
Cc1nc(-c2cccc(S(=O)(=O)N3CC(C)OC(C)C3)c2)cs1 (stereo unspecified)	-1	98*	.	.	.	6
CC(C)NC(=O)Nc1ccc2c(c1)C(=O)N([C@@H](C)CO)C[C@@H](C)[C@@H](CN(C)C(=O)CCC(F)(F)F)OCCCC[C@H](C)O2	.	.	-17[16.7 µM]	2	1	-3
Cc1oc(-c2cccc(Cl)c2)nc1CS(=O)(=O)CC(=O)NCc1ccco1	-2	-12	-3	1	-1	-3
CCN(CCCn1c(=S)[nH]c2ncccc2c1=O)c1ccccc1	2	34	-37	.	.	-1
COc1ccc(N2CCN(C(=O)CCNS(=O)(=O)c3cccs3)CC2)cc1	.	94*	.	.	.	3
C[C@H](CO)N1C[C@H](C)[C@H](CN(C)C(=O)Nc2ccc(C(F)(F)F)cc2)OCCCC[C@H](C)Oc2ccc(NC(=O)Nc3ccccc3)cc2C1=O	.	.	4[16.7 µM]	1	0	0
Cc1ccc(N2CCN(/N=C/c3c(C)nn(-c4ccccc4)c3Cl)CC2)cc1	1	4	7	45*	-1	.
Cc1ccc(S(=O)(=O)Nc2ccc3c(c2)C(=O)N(C)[C@H]2CC[C@@H](CC(=O)O)O[C@H]2CO3)cc1	.	.	-17[16.7 µM]	1	-1	-1
COc1cc(/C=N/N=C(\N)c2nonc2N)ccc1O	0	99*	-47	2	0	.
CCN1/C(=C/C=C/c2sc3ccccc3[n+]2CC)Sc2ccccc21	.	100*	.	.	.	-2
C[C@H](CO)N1C[C@H](C)[C@H](CN(C)Cc2ccccc2)OCCCC[C@H](C)Oc2ccc(NC(=O)Nc3ccc(C(F)(F)F)cc3)cc2C1=O	.	.	66*[16.7 µM]	-2	2	-1

Source: PubChem BioAssay
